The results in this text go back to ChEMBL document CHEMBL3433997, “St. Jude Leishmania screening dataset” (2016).

As usually defined, the inhibition is the change of the read-out against control, counted positive when it falls.

Chain of Solute carrier family 2, facilitated glucose transporter member 1 (Homo sapiens) (P11166 whole entry): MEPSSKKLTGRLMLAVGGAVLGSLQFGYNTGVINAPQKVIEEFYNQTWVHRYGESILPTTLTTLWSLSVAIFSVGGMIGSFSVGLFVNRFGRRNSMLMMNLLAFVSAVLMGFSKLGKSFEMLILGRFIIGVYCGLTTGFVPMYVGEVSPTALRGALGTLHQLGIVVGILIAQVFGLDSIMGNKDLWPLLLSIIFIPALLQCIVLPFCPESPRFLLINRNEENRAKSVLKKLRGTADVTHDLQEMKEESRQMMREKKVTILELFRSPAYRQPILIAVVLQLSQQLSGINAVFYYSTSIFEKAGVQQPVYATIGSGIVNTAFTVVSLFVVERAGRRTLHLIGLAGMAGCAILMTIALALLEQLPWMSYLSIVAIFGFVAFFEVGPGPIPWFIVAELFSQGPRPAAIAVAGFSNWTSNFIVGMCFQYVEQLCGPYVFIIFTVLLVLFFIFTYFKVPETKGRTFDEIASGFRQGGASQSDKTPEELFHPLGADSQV

The assay has as its target Solute carrier family 2, facilitated glucose transporter member 1 (Homo sapiens) (UniProt P11166). The assay is described as follows: ST_JUDE_LEISH: Cytotoxicity at 2uM final concentration against transgenic Leishmania Mexicana promastigotes LmGLUT1 that are glucose transport deficient and complemented with the human glucose transporter GLUT1. Activity is measured by DNA content using SYBR green in vitro. The format is functional.
`CCCCn1c(Sc2ccc(C#N)c([N+](=O)[O-])c2)nnc1-c1ccc(OC)cc1`: the inhibition was determined as 3.24%.
Under `Cc1cc(-c2ccc(NC(=O)N3CCc4cc(Cl)c(N5CCN(C)CC5)cc43)cc2)ccc1C#N` stands 78.1%.
For `C=C1N(C)c2cc([N+](=O)[O-])c(N)cc2C1(C)C`, the inhibition came to 0.68%.
Under `CCOc1cc(C=Cc2nc(O)c3ccccc3n2)cc(Cl)c1O` stands 5.1%; under `COc1ccc2ncc(Cl)c(CCN3CCC(NCc4ccc5c(n4)NC(=O)CS5)CC3)c2c1`, 7.16%; under `COc1ccc(C2CC(c3cccs3)=NN2C(=O)CNc2cccc(C#N)c2)cc1OC` (stereo unspecified), 7.28%.
`NCc1cccc(-c2ccccc2CNC2CCN(Cc3ccccc3)CC2)c1`: the inhibition was determined as 6%.
Under `c1cc(Nc2nccc(-c3cnn4ncccc34)n2)cc(-c2cnco2)c1` stands 35.9%.
With `Cc1ccccc1OCCCN1CCN(CC(c2ccc(F)cc2)N2CCN(C(C)C)CC2)CC1` (stereo unspecified), the inhibition stood at 13.1%.
As for `CCc1ccccc1OCCCON1C(=N)N=C(N)NC1(C)C`, the figure is 28.6%; as for `O=C(Cc1cccs1)NCC(c1ccccc1Cl)c1c[nH]c2ccccc12` (stereo unspecified), 2.89%.
Under `COc1cc(NC(=O)/C=C/c2cc(F)cc(F)c2F)cc(OCCN2CCN(CCN3CCOCC3)CC2)c1` stands 3.46%.
Under `NCCCN(Cc1ccc(Cl)c(Cl)c1)C(=O)Nc1ccc(Cl)c(Cl)c1` stands 14.3%; under `O=C(c1ccc(Cl)cc1)N1CCCC(C(=O)N(Cc2nnc(-c3ccccc3Cl)o2)C2CC2)C1` (stereo unspecified), 0.11%.
Take `COc1ccc(S(=O)(=O)N(CCCN2CCN(C)CC2)Cc2csc(-c3ccc(CNCc4ccccc4)cc3)n2)cc1`: the inhibition is -1.13%.
With `CCOc1ccc(C2CCN(CCCCNC(=O)c3ccc(NC(=O)c4ccc(Cl)cc4)cc3)CC2)c(CC)c1`, the inhibition stood at 0.2%.
